According to ChEMBL document CHEMBL4513216, “Probing the Open Global Health Chemical Diversity Library for Multistage-Active Starting Points for Next-Generation Antimalarials” (ACS Infect Dis, 2020):
The whole screen tested about 69,000 compounds, of which about 8,600 (12%) showed an effect of 50% or more. For the sample, strong results were picked, then their nearest neighbours and some compounds at random.

tested on: Plasmodium berghei; assay: Screen against P. berghei liver stage (PbLuc), transformed with Luciferase, at 10uM; format: functional, HepG2; details: tested at 10 uM

Row | SMILES | INHIBITION [%]
1 | CN1CC(=O)N(c2ccccc2)CC12CCN(C(=O)c1ccnnc1)C2 (configuration not stated) | -7.29
2 | COCCNC(=O)Nc1ccc(F)c(C(N)=O)c1 | 39.8
3 | CCS(=O)(=O)N1CCc2c(cccc2NCc2ncc[nH]2)C1 | 27.6
4 | CCNC(=O)C(C)NC(=O)Nc1ccccc1Cl (configuration not stated) | 62.9
5 | O=C(OCc1cc(=O)n2cc(Br)ccc2n1)c1ccc2c(c1)OCO2 | 19.8
6 | O=C(c1ncccn1)N1C[C@@H]2CN(CC3CC3)CCO[C@@H]2C1 | 31.9
7 | CS(=O)(=O)N1CCc2nc(NC(=O)Nc3c(F)cccc3F)sc2C1 | 9.54
8 | CN1CCN(Cc2ccc(Cl)cc2)CC1C(=O)O (configuration not stated) | 17
9 | Cn1cc(CCN2CCOC(CNc3cccnn3)C2)cn1 (configuration not stated) | -33.7
10 | O=S(=O)(NCc1cccnc1OC1CCCC1)N1CCCCC1 | 21.9
11 | O=C(C[S+]([O-])Cc1c(Cl)cccc1Cl)N1CCc2sccc2C1 (configuration not stated) | 50.5
12 | COC(=O)c1ccc(N2CCN(C(=O)C(C)C)C(C)C2)cc1 (configuration not stated) | -37.6
13 | COc1cccc(Cn2cccc(C#N)c2=O)c1 | 41.4
14 | O=C(CN1CCCC(c2noc(C3CC3)n2)C1)N1CCCC1 (configuration not stated) | 15.6
15 | CCOC(=O)c1sc(NC(=O)CCCC(=O)O)c(C#N)c1C | 28.2
16 | COc1c(CNC2CCCc3ccccc32)c(C)nn1C (configuration not stated) | 37.9
17 | CCn1c(NCc2ccccn2)nc2c(C)nn(C)c2c1=O | 18.4
18 | CCc1[nH]c2ccc(CNC(=O)Cc3c(C)nc(N)nc3C)cc2c1C | 43.9
19 | CSc1ncc(C(=O)N2C[C@@H]3CC[C@H]2CN(c2ncccn2)C3)cn1 | 14
20 | CCn1cc(CN2CCC(c3nnc(CN(C)C)n3CC)CC2)cn1 | 15.1
21 | Cn1ncc(Cl)c1C(=O)NCCN1CCC(O)(c2ccc(F)cc2)CC1 | 6.3
22 | CNC(=O)c1ccc(C2CN(CC(=O)N(C)C)CCO2)nc1 (configuration not stated) | -3.94

Row | SMILES | INHIBITION [%]
23 | Cn1cc(C[C@H]2[C@H](N3CCOCC3)CCN2C(=O)c2ccc[nH]2)cn1 | 55.5
24 | Cc1ccc(N2C[C@H]3CCC[C@@H](CN4CCOCC4)[C@H]3C2)nn1 | 61.9
25 | CCN1CC(C(=O)N2CCN(CCn3cccc3)CC2)CCC1=O (configuration not stated) | 6.69
26 | O=C(Cc1cccc(F)c1)N1C[C@H]2CN(Cc3ccccn3)C[C@H]2C1 | 9.97
27 | C[C@@H]1CN(C(=O)c2cccc(F)c2)C[C@]12CCN(c1ccsc1)C2=O | 50.9
28 | CCCNC(=O)c1cc(Br)c2c(c1)OCCO2 | 31.2
29 | Cc1ccc(C(=O)NCc2ccc(N(C)C)cc2)cn1 | 32
30 | CN(C(=O)CN1CCC(NC(=O)c2cccs2)CC1)c1ccccc1 | 16.9
31 | Cc1ccc(C(=O)N2CCOC3(CCCC3)C2)c(=O)[nH]1 | 51.7
32 | O=C(NCC1(O)CCC1)c1c(O)cc(F)cc1F | 59.5
33 | CCOc1ccc(C#N)cc1NCC(=O)Nc1cc(C)no1 | 7.7
34 | CCC(O)CN1CCN(C(=O)c2cnn(-c3ccccc3F)c2)CC1 (configuration not stated) | -1.37
35 | O=C(O)c1ccccc1-c1ccc(CN2CCC(CO)C2)cc1 (configuration not stated) | -12.3
36 | COCC(=O)N1CC[C@H]2C[C@H](c3nnc(C4CC4)o3)O[C@@H]2C1 | -6.3
37 | CC(O)CC(C)(C)CNS(=O)(=O)c1cccc(Cl)c1C#N (configuration not stated) | 53.5
38 | CC(C)CC(=O)NCCCc1cc(N)n(-c2ccccc2)n1 | 16.6
39 | Cc1nc(C)n(CC2CN(CCOc3ccccc3F)CCO2)n1 (configuration not stated) | 53.8
40 | Cc1ccc(C(=O)Nc2ccc(OC3CCN(C)CC3)cc2)c(C)c1 | 47
41 | COCCNC(=O)[C@H]1C[C@@H]2CCN(c3nncs3)C[C@H]2O1 | 18.5
42 | COc1ccc2c(c1)OCC(Cc1cnc(N)c(C)c1)C2 (configuration not stated) | 55.9
43 | OCCN1CCCC(c2nccnc2Oc2ccc(F)cc2)C1 (configuration not stated) | 20.8
44 | COc1cc(CN2CCCC2)ccc1Oc1ncccc1C(F)(F)F | 80.3

Row | SMILES | INHIBITION [%]
45 | Cc1cc(CN(C)C(=O)NC2CCN(C3CC3)CC2)no1 | 3.75
46 | N#CC1(NC(=O)c2cc(Cl)ccc2OC(F)F)CCOCC1 | 45.4
47 | COCCCN1CC2(CCCN(c3ncc(Cl)cc3F)C2)CCC1=O (configuration not stated) | 37.7
48 | NC(=O)C1CCN(C(=O)Cc2cnc(-c3c(Cl)cccc3Cl)s2)CC1 | 37.9
49 | N#Cc1ccc(CS(=O)(=O)NC(=O)COc2ccc3c(c2)CCC3)cc1 | -57.66
50 | O=C(NCC1CC1)[C@H]1C[C@H]2CN(C(=O)NCC3CCCCC3)C[C@@H]1O2 | 20.1
51 | Cc1nc(NC(=O)c2cccnc2N2CCOCC2)sc1C | 62.9
52 | COc1cc(C2(C(=O)NC3CCN(CC4CC4)CC3)CC2)ccc1C | 25.5
53 | CCCN1CCCC1c1ccc(C(=O)N2CCOCC2)s1 (configuration not stated) | 42.1
54 | CCC(O)CN(c1ccccc1)S(=O)(=O)c1cnc(C)s1 (configuration not stated) | 37.8
55 | Cc1nnsc1C(=O)N1CCN(C(=O)C2CCC2)[C@@H]2CS(=O)(=O)C[C@@H]21 | 47.2
56 | O=C(CN1CCc2ccccc2C1)NCc1cc2n(n1)CCCNC2 | -16.8
57 | c1cc(CC2CCCNC2)nc(NCCc2cnccn2)c1 (configuration not stated) | 32.3
58 | O=C(NCCN1CCCC1)c1cc2c(s1)CCN2C(=O)c1ccccc1 | -28
59 | COc1ccc2c(c1)OCC(C(=O)NCc1nc3c(s1)CCCC3)C2 (configuration not stated) | -23.3
60 | COc1cc(N2CC[C@@H]3O[C@@H](c4ccnc(C)n4)C[C@H]3C2)ncn1 | 45.8
61 | CN1CCNC(=O)C12CCN(C(=O)c1ccc3[nH]c(=O)[nH]c3c1)CC2 | 38.2
62 | O=C1c2cccnc2OC(CN2CCOCC2)CN1C1CCC1 (configuration not stated) | -10.3
63 | CCc1nn2c(=N)c(C#N)n[nH]c2c1-c1ccc(OC)cc1 | 22.9
64 | CC1CS(=O)(=O)CCN1CCCc1ccc(C(F)(F)F)cc1 (configuration not stated) | 10.1
65 | CC(C)n1nc(Cn2cccc2)c2c1CN(Cc1ccoc1)C2 | 54.1
66 | c1cnc(NC2COC3(CCN(Cc4cc[nH]n4)CC3)C2)nc1 (configuration not stated) | 26.3

Row | SMILES | INHIBITION [%]
67 | CC(C)n1nc2c(cc1=O)CN(Cc1nc3ccccc3o1)CC2 | 26.5
68 | CCOC[C@@H]1CCC[C@@]12CN(Cc1cccnc1)CCO2 | 48.6
69 | CC(C)=CCN1C(=O)[C@@H]2CC[C@H]1CN(C(=O)CCc1n[nH]c(C)c1C)C2 | 43.8
70 | COCCNC(=O)c1cc(C(C)C)nc(N2CCCC2)n1 | 16.8
71 | CCc1csc(CNc2cc(C)nc(-c3cccnc3)n2)n1 | 56.05
72 | CN(CCc1cn[nH]c1)C(=O)CCc1ccc(Cl)cc1 | 49
73 | CCc1nc2n(n1)CC(NCc1nc(-c3ccccn3)no1)CC2 (configuration not stated) | 4.45
74 | COc1cccc(C(=O)NS(=O)(=O)c2cc(Cl)sc2Cl)c1OC(F)F | 45.7
75 | Cc1cc(C)c(-n2cccn2)c(CN2CCOCC(CN(C)C)C2)c1 (configuration not stated) | 36.5
76 | COCc1noc(-c2ccc(N3CCCCC3CO)nc2)n1 (configuration not stated) | 90.1
77 | COCc1nc(C(=O)N2CCCC2c2cccs2)cs1 (configuration not stated) | 42
78 | O=C(c1ccccc1)N1Cc2nccn2CC(Cn2ncccc2=O)C1 (configuration not stated) | 11.5
79 | CC(O)CNc1ccc(C#N)cc1C(F)(F)F (configuration not stated) | 50.8
80 | CC(=O)c1ccc(N2CCN(C(=O)NCc3cc[nH]n3)CC2)cc1 | 48.4
81 | CN(C)CCN1CCOCC2(CCCN(C(=O)c3ccccc3)C2)C1 (configuration not stated) | 20.9
82 | COc1cc(C2(C(=O)NC3CCN(C4CC4)CC3)CC2)ccc1C | 51.5
83 | Cc1cc(C)n(CC(C)NCc2cnc3c(C)cccn23)n1 (configuration not stated) | 60.4
84 | Cc1cccc(C(C)CNC(=O)N2CCOCC3(CCOCC3)C2)c1 (configuration not stated) | -7.36
85 | Cc1cc2ncn(C(=O)N3CCCC3)c2cc1C | 22
86 | CC(C)CCN1CCCC(Cn2cc(CCO)nn2)C1 (configuration not stated) | 6.69
87 | O=C1CN(Cc2cn(C3CCN(C4CSCCSC4)CC3)nn2)CCN1 | 65.6
88 | O=C1C[C@H]2[C@@H](CCN2C(=O)Cc2ccsc2)N1Cc1cccnc1 | 62.9

Row | SMILES | INHIBITION [%]
89 | Cc1nn(C)c(N(C)C)c1CNC1CCc2cc(F)ccc21 (configuration not stated) | 27.4
90 | CCN(c1ccc(C(=O)N2CCCCCC2)cc1)S(=O)(=O)CC | 3.77
91 | O=C(c1ccnn1COc1ccc(Cl)cc1)N1CCSCC1 | 33.4
92 | CC(=O)Nc1nc(C(=O)N2CCCC(n3nc(C)cc3C)C2)cs1 (configuration not stated) | 57.8
93 | CCc1cc(N(C)Cc2ccno2)n2nc(C)c(C)c2n1 | -2.73
94 | CCC(=O)N1CCCC1c1nc(N(C)C)ncc1-c1ccc(Cl)cc1 (configuration not stated) | 50.8
95 | O=C(Nc1ccc(-n2cccn2)cc1)N1C[C@H](O)[C@@H](N2CCOCC2)C1 | 44.3
96 | O=C1CN(C(=O)c2cc3c(F)cc(Br)cc3[nH]2)CCN1 | -44.2
97 | Cn1nc(C2CNCCO2)cc1CCOc1cccc(C(F)(F)F)c1 (configuration not stated) | 37.8
98 | CN(c1ccc(C(=O)NCCN2CCOCC2)c(Cl)c1)S(C)(=O)=O | 38.5
99 | O=C(C1CCC1)N1CCc2onc(Cn3cccn3)c2C1 | 24.5
100 | O=C(Cc1ccccc1Cl)Nc1cc(N2CCCC2)ncn1 | -12.1
101 | Cc1ccc(CC(=O)N2CCC(Nc3cccnn3)CC2)s1 | -58.0025
102 | CC(C)c1cc(C(=O)NCC2(C(N)=O)CCOCC2)nn1C(C)(C)C | 62.4
103 | CC(NC(=O)N1CCCN(C)CC1)c1ccc2c(c1)OCCO2 (configuration not stated) | -9.39
104 | COc1cccc(CN2CCC(c3nnc(-c4cnc(C)cn4)o3)C2)c1 (configuration not stated) | 29.3
105 | Cc1cnn(C(C)C(=O)NCC2CCN(c3cnn(C)c(=O)c3)CC2)c1 (configuration not stated) | -9.08
106 | COc1ccc(COCC(O)CNC(=O)c2ccc(C)c(F)c2)cc1 (configuration not stated) | 52.3
107 | Clc1ccc(CN2CCC(C3CCN(Cc4cccnc4)CC3)C2)cc1 (configuration not stated) | 36.8
